Laboratory results: ChEMBL document CHEMBL5308504, “Tm Shift (DSF) assay results for EUbOPEN Chemogenomics Library” (2023)

Assays:
Conditions in all cases: Compound concentration 20.0 uM, Protein concentration 2.0 uM, Result type QC Liability
[1] = molecular target: Tyrosine-protein kinase ABL1 (Homo sapiens) (UniProt P00519)
[2] = molecular target: Cyclin-dependent kinase 2 (Homo sapiens) (UniProt P24941)
[3] = molecular target: Casein kinase I isoform delta (Homo sapiens) (UniProt P48730)
[4] = molecular target: Glycogen synthase kinase-3 beta (Homo sapiens) (UniProt P49841)
Chain of Glycogen synthase kinase-3 beta (Homo sapiens) (P49841 whole entry, looked up): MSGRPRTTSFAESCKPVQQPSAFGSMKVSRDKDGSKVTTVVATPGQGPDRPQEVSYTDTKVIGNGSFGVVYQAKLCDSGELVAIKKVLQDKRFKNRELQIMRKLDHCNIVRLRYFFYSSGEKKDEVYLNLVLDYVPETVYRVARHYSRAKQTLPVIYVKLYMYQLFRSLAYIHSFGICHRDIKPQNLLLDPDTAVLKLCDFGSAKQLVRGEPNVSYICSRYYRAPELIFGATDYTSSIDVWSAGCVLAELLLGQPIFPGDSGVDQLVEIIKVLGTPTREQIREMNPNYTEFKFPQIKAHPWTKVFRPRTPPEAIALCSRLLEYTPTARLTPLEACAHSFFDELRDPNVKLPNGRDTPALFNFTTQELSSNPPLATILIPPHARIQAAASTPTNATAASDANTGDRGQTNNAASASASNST

[5] = molecular target: Mitogen-activated protein kinase 1 (Homo sapiens) (UniProt P28482)
Chain of Mitogen-activated protein kinase 1 (Homo sapiens) (P28482 whole entry): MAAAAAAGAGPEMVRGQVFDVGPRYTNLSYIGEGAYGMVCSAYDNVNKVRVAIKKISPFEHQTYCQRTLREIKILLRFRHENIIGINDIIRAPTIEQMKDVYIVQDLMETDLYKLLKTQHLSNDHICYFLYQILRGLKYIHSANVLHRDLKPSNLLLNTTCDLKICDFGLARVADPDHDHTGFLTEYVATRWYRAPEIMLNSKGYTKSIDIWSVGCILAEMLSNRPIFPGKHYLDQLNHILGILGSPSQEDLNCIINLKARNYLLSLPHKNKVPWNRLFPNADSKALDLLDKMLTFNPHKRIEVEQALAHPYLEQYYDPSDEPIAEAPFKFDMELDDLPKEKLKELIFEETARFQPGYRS

[6] = molecular target: T1, Aurora kinase A (Homo sapiens) (UniProt O14965)
T1 sequence (whole entry): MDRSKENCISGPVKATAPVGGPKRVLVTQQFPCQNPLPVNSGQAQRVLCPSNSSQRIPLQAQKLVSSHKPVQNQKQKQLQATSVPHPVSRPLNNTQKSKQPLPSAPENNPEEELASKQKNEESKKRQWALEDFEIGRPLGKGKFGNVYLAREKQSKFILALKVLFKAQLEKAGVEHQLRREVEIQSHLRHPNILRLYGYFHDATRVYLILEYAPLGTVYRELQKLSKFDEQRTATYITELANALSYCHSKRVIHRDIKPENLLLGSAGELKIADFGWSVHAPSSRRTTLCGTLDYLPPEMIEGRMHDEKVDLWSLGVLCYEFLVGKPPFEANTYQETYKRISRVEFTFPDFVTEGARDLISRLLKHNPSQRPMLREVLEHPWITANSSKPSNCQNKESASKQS

Chain of Tyrosine-protein kinase ABL1 (Homo sapiens) (P00519 whole entry): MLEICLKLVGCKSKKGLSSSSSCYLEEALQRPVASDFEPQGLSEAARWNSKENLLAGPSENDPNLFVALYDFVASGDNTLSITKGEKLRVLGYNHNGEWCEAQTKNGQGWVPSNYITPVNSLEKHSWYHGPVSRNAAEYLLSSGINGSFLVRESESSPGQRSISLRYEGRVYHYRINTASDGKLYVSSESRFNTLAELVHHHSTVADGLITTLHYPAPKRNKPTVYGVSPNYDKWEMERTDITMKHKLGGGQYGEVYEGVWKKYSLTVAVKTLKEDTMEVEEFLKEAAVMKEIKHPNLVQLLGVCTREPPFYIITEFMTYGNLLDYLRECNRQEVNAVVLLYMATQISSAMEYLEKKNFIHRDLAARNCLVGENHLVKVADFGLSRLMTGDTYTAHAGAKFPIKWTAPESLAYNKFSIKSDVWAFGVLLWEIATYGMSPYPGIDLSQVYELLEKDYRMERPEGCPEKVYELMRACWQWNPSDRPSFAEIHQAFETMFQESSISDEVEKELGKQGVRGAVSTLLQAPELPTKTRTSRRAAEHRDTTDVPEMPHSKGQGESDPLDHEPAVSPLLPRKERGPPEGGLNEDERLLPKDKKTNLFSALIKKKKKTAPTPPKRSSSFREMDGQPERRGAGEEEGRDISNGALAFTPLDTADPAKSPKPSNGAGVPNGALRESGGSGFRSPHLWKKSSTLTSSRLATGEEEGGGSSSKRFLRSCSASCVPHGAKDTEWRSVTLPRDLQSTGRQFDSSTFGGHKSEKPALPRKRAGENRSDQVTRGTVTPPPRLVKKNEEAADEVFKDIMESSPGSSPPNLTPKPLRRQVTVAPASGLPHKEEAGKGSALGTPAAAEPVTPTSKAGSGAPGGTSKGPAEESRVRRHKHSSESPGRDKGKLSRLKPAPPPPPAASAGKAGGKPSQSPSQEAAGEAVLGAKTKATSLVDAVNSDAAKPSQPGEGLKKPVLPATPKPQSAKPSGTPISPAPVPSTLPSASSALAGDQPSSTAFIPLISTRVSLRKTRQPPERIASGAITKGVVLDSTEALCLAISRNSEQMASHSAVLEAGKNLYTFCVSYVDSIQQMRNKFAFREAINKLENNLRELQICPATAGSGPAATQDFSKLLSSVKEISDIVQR
Chain of Casein kinase I isoform delta (Homo sapiens) (P48730 whole entry, looked up, canonical isoform): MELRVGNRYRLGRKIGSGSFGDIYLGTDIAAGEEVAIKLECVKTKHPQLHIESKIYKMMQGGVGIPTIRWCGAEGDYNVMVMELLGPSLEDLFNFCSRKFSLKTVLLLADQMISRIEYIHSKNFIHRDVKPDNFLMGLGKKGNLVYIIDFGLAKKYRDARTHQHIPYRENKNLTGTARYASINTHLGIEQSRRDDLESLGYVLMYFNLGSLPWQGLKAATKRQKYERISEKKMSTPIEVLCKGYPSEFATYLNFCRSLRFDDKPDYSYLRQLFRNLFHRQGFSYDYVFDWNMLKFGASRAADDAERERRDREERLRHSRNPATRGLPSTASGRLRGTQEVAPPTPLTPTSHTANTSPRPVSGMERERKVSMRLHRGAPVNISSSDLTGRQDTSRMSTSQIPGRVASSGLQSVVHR

| Structure (SMILES) | ΔTm [1] | ΔTm [2] | ΔTm [3] | ΔTm [4] | ΔTm [5] | ΔTm [6] |
| --- | --- | --- | --- | --- | --- | --- |
| Cc1cc(-c2cnc(N)c3c(-c4ccc5scnc5c4)csc23)n(C)n1 | 7.77 °C | -0.21 °C | 0.67 °C | -0.81 °C | -0.07 °C | -0.03 °C |
| CC#CC(=O)N1CCN(c2nc(-c3ccc(Oc4ccccc4)cc3)c(C(N)=O)s2)CC1 | -0.27 °C | -1.44 °C | -8 °C | -2.57 °C | -9.83 °C | -1.3 °C |
| Cc1cc2c(-c3ccco3)cnc(N[C@H]3CCN(C)C[C@@H]3C(=O)NC3CCCCC3)c2[nH]c1=O | 0.25 °C | 0.22 °C | 0.37 °C | -0.67 °C | 0.2 °C | -1.37 °C |
| N#CN1CC[C@@H](C(=O)Nc2nc3c(s2)CN(C(=O)CN=[N+]=[N-])CC3)C1 | 0.86 °C | 0.33 °C | 0.49 °C | -0.33 °C | 0.62 °C | -0.54 °C |
| O=C(NC[C@@H]1[C@H]2CN(C(=O)OCc3cc(C(F)(F)F)cc(C(F)(F)F)c3)C[C@@H]12)c1ccc2[nH]nnc2c1 | -2.53 °C | -9.8 °C | 0.69 °C | -10.5 °C | -10.3 °C | 0.61 °C |
| CN(C)C/C=C/C(=O)Nc1cccc(S(=O)(=O)N2CCC(NC(=O)c3n[nH]cc3NC(=O)c3c(Cl)cc(Cl)cc3Cl)CC2)c1 | 3.66 °C | 11.4 °C | 2.28 °C | 10.9 °C | 1.34 °C | 2.6 °C |
| Cc1cc(C2CCCNC2)ccc1Nc1ncc(Br)c(NCc2cccc3c2C(C)(C)C(=O)N3)n1 (stereo not given) | 1.52 °C | 2.03 °C | 0.34 °C | 1.91 °C | 2.1 °C | 3.81 °C |
| CN(C)[C@H]1CCN(c2cc(C(F)(F)F)c(C#N)c(Nc3cccc(CCC(=O)O)c3)n2)C1 | -0.06 °C | 0.28 °C | 0.14 °C | 0.08 °C | 0.58 °C | 0.51 °C |
| N#C/C(=C\c1ccc(O)c(O)c1)C(=O)OCCc1cccs1 | 2.18 °C | 1.1 °C | 2.15 °C | 0.01 °C | 0.37 °C | 4.16 °C |
| CC[C@H](Nc1c(C#N)c(-c2ccc(-c3cccc(C)c3F)cc2)nc2cnccc12)C(=O)O | 1.4 °C | -0.67 °C | -0.79 °C | -0.59 °C | -0.11 °C | 2.03 °C |
| CC(C)[C@H](CO)Nc1nc(Nc2ccc(C(=O)O)c(Cl)c2)c2ncn(C(C)C)c2n1 | 6.07 °C | 9.51 °C | 2.59 °C | 2.37 °C | 4.14 °C | 7.69 °C |
| CN(C)CC#Cc1ccc2[nH]c3c(c2c1)-c1nc(N)ncc1CCC3 | 0.75 °C | -0.08 °C | 3.05 °C | 0.06 °C | 0.46 °C | 1.23 °C |
| CN(C)c1ncc2cc(-c3ccc(-c4ncccc4F)cc3Cl)c(=O)n(C[C@H]3OC[C@H](N)CO3)c2n1 | -0.17 °C | 0.29 °C | 0.68 °C | -0.87 °C | -0.05 °C | -1.8 °C |
| c1ccc2c(-c3coc4cc(-c5ccc(N6CCNCC6)cc5)cnc34)ccnc2c1 | 3.66 °C | -0.03 °C | 1.09 °C | -0.47 °C | 0 °C | -0.46 °C |
| CC(=O)c1c(C)c2cnc(Nc3ccn(C)n3)nc2n(C2CCCC2)c1=O | -0.44 °C | -0.29 °C | -0.59 °C | 2.32 °C | 0.48 °C | 0.47 °C |
| COCc1c(-c2cc3cc(C)cc(OC)c3s2)c2c(N)ncnn2c1CN[C@@H]1CCNC1=O | 2.45 °C | 0.59 °C | 0.29 °C | -0.7 °C | 0.28 °C | 3.49 °C |
| COc1cc(C(N)=O)ccc1Nc1ncc2c(n1)N(CCC(C)C)[C@H](C)C(=O)N2C | 1.42 °C | -0.37 °C | 0.51 °C | 0.01 °C | -6.61 °C | -0.69 °C |
| Cc1nc2cccnc2n2c(-c3cc([C@@]4(O)CCCOC4)ccc3Cl)nnc12 | -0.53 °C | 0.88 °C | 0.26 °C | -0.63 °C | 0 °C | -0.06 °C |
| CC(F)(F)CN1C(=O)c2[nH]nc(-c3cccc4[nH]c(=O)oc34)c2C1c1ccc(Oc2cc(C(F)(F)F)cc(C(F)(F)F)c2)cc1 (stereo not given) | 0.76 °C | 0.46 °C | 4.37 °C | -4.17 °C | 1.19 °C | 0 °C |
| CCCCCCCC/C=C\CCCCCCCC(=O)NCCO | -1.47 °C | -0.92 °C | -0.85 °C | -2.08 °C | -1.79 °C | -2.91 °C |
| CC(C)C(=O)N[C@@H]1CCN(C(=O)Nc2nc3c(s2)-c2nc(-c4ccccc4Cl)ncc2CC3)C1 | 2.72 °C | 0.75 °C | 2.85 °C | 0.38 °C | 0.99 °C | 2.98 °C |
| COc1ccc2c(O[C@@H]3C[C@H]4C(=O)N[C@]5(C(=O)O)CC5/C=C\CCCCC[C@H](NC(=O)OC5CCCC5)C(=O)N4C3)cc(-c3csc(NC(=O)C(C)C)n3)nc2c1C (stereo not given in full) | 0.27 °C [middle of 4 runs] | 0.77 °C [middle of 4 runs] | 0.4 °C [middle of 4 runs] | -0.22 °C [middle of 4 runs] | 0.48 °C [middle of 4 runs] | 0.2 °C [middle of 4 runs] |
| CCn1c(=O)c2c(C)c(C(=O)N3CCC(O)CC3)sc2n(CCC(F)(F)F)c1=O | 0.35 °C | 0.49 °C | 0.3 °C | -0.42 °C | 0.14 °C | 0.03 °C |
| Cc1nc2ccc(Oc3ccc(F)cc3)cc2c(=O)n1C[C@H]1CCCN(C(C)C)C1 | 0.92 °C | 0.32 °C | 0.35 °C | -0.38 °C | 0.41 °C | 0.12 °C |
| CN1CCC(F)(Cn2cnc(-c3ccc(F)cn3)c2-c2ccnc3[nH]ccc23)CC1 | 0.05 °C | 0.48 °C | 8.14 °C | -0.54 °C | 0.37 °C | -0.98 °C |
